Assay results reported in PubChem BioAssay AID1347383 (Zoeller Lab, School of Medicine, Boston University, 2020).
The source made the active and inactive calls.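 How the source made its calls: active means cell survival after UV exposure 2 SD above solvent-only control wells at 10 µM, confirmed on one or two repeats; inactive means the rest.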

Assay: protection of CHO cells from pyrene-fatty acid UV killing, primary screen, phospholipid biosynthesis inhibitor project, ZR-82 cells, Analyticon library, screen 2 (AID 1347383);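 further: survival reflects blocked phospholipid synthesis cutting uptake of the phototoxic fatty acid; compound and fatty acid exposure 3 h then viability read next day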
Details: ZR-82 CHO cells, CellTiter Blue, at 10 µM, peroxisome-deficient CHO-K1 variant, with DGAT-1, DGAT-2 and ACAT inhibitors

Row | Compound | outcome
1 | CC(C)=CCC/C(C)=C/Cc1c(O)c(CC=C(C)C)c2oc3ccc(O)cc3c(=O)c2c1O | inactive
2 | CC(=O)CCCCCCc1ccc2c(c1)OCO2 | inactive
3 | CC1OC(n2cnc3c(N)ncnc32)C(O)C1O (centres undefined) | inactive
4 | COc1ccc(C(O)CNC(=O)/C=C/c2ccccc2)cc1 (centres undefined) | inactive
5 | C=C(COC(=O)C(C)C)C1Oc2cc(C(C)=O)ccc2C1OC(=O)C(C)C (centres undefined) | inactive
6 | COc1ccc(CC(C)C(C)Cc2ccc3c(c2)OCO3)cc1OC (centres undefined) | inactive
7 | O=C(O)/C=C/c1ccccc1O | inactive
8 | CC1Cc2cc(O)c(O)cc2C(c2ccc(O)c(O)c2)C1C (centres undefined) | inactive
9 | CC1(C)C=Cc2c(c3ccccc3[nH]c2=O)O1 | inactive
10 | CCC(C)CC(=O)OC1C(=O)C(CO)C(OC)C(OC(C)=O)C1C(C)C (centres undefined) | inactive
11 | CCC(C)C(=O)Oc1cc(C)ccc1C1(COC(=O)C(C)C)CO1 (centres undefined) | inactive
12 | COc1ccc(-c2coc3cc(O)ccc3c2=O)cc1 | inactive
13 | C=CC#Cc1ccc(-c2cccs2)s1 | inactive
14 | COc1c(O)cc2c3c1COc1cc(O)cc(c1-3)CC2 | inactive
15 | CC/C=C/CC1=C(CCCCCCCC(=O)O)CCC1=O | inactive
16 | O=C(O)c1ccc(OC2OC(CO)C(O)C(O)C2O)cc1 (centres undefined) | inactive
17 | C=C1C=CC(C(C)C)CCC(=C)C(O)CC1 (centres undefined) | inactive
18 | CC(C)=CCCC(C)(O)C1CC[C@]2(C)C1CC[C@@H]1[C@@]3(C)CCC(=O)C(C)(C)[C@@H]3CC[C@]12C (some centres undefined) | inactive
19 | COc1ccc(CCc2cc(OC)cc(=O)o2)cc1 | inactive
20 | C/C=C(\C)C(=O)O[C@@H]1[C@@H](C(C)C)[C@@H](OC(C)=O)C=C(CO)[C@@H]1O | inactive
21 | CC(C)CNC(=O)/C=C/C=C/Cc1cccs1 | inactive
22 | C/C=C/C=C/C(=O)N1CC[C@]23c4ccccc4N[C@H]4N(C)c5cccc6c5[C@]42CCN([C@H]6C2OC2(C)C)[C@H]13 (some centres undefined) | inactive
23 | CCC(C)C1NC(=O)C2CCCN2C1=O (centres undefined) | inactive
24 | O=C(/C=C/c1ccc(O)cc1)c1ccc(O)cc1O | inactive
25 | CC1(C)CCC[C@@]2(C)C1C[C@H]1O[C@@]1(C)[C@]21CC[C@](C)(CC(=O)O)O1 (some centres undefined) | inactive
26 | C=CC(C)(C)c1c(OC)oc2cccc(C)c2c1=O | inactive
27 | COc1c(C)c2c(c(O)c1C/C=C(\C)C(O)CC(=O)O)C(=O)OC2 (centres undefined) | inactive
28 | O=C(CCc1ccccc1)C[C@@H](O)CCc1ccccc1 | inactive
29 | CC1Cc2cc(O)c(O)cc2C(c2ccc(O)cc2)C1C (centres undefined) | inactive
